Results filed as inconclusive are left out. Active and inactive are the calls of the source. How the source made its calls, unless noted: active means hit-call score of the fitted dose curve at least 0.9, where 1 is the maximum; inactive means score below 0.9.

This note sets out measurements from PubChem BioAssay (EPA / NIEHS).

The nature of test [1]: ATG_TAL_CIS: Attagene CIS-FACTORIAL HepG2 Assay for human TAL Basal Promoter (AID 2282966).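 Further: background control endpoint measuring basal TAL promoter reporter mRNA not a specific factor.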 The conditions noted are these: HepG2 Attagene cis-factorial TAL promoter reporter; actives raise or lower the signal. The essentials: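 Steps: transfect HepG2 with multiple reporter transcription units; dose 24 h; isolate RNA, reverse-transcribe, PCR-amplify, label with 6-FAM, digest with HpaI; resolve by capillary electrophoresis. Bidirectional fitting against DMSO baseline.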

The nature of test [2]: ATG_TGFb_CIS: Attagene CIS-FACTORIAL HepG2 Assay for human Transforming Growth Factor (TGF) (AID 2282967). The note with it: HepG2 Attagene CIS TGFb reporter, mRNA transcription; actives raise or lower the signal. The essentials:
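Multiplexed cis-reporter HepG2 system, 24 h treatment; mRNA induction read by fluorescence after RT-PCR and CE; DMSO negative control, bidirectional curve fitting.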

In test [3] the target is X-box-binding protein 1 (Homo sapiens) (UniProt P17861). Put plainly: ATG_Xbp1_CIS: Attagene CIS-FACTORIAL HepG2 Assay for human X-box Binding Protein 1 (XBP1) (AID 2282972). The conditions noted are these: HepG2 XBP1 cis-element reporter, Attagene multiplex; actives raise or lower the signal. Summed up: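 HepG2 cells transiently transfected with cis-regulated multiple reporter transcription units; endogenous transcription factor activity measured 24 hours after chemical dosing. Reporter mRNA quantified by RT-PCR, 6-FAM primer extension, HpaI digestion and capillary electrophoresis; bidirectional fitting versus DMSO.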

A short description of test [4]: ATG_M_19_TRANS: Attagene TRANS-FACTORIAL HepG2 Assay for M19 Transcription Factor (Internal Marker) (AID 2282974; active means hit-call score of the fitted dose curve at least 0.9, where 1 is the maximum). The note with it: HepG2 Attagene TRANS-FACTORIAL M19 internal marker reporter. Summed up:
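24 h chemical exposure of transiently transfected HepG2 (MRTU library). RNA → oligo(dT) RT → PCR → 6-FAM labelling → HpaI cut → CE fluorescence. Positive-direction fit vs DMSO baseline; background internal-marker readout.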

Test [5] addresses Glucocorticoid receptor (Homo sapiens) (UniProt P04150). Put plainly: ATG_GR_TRANS: Attagene TRANS-FACTORIAL HepG2 Assay for human Glucocorticoid Receptor (GR) (AID 2282978; active means hit-call score of the fitted dose curve at least 0.9, where 1 is the maximum;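 further: activators score as hits since higher reporter transcript over DMSO is fitted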). The note with it: HepG2 Attagene TRANS GR reporter, mRNA transcription. Summed up: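 Transient MRTU transfection of HepG2 (GAL4-UAS reporters, exogenous NR-GAL4 chimeras), 24 h dosing. Readout: reporter transcript via RT-PCR + capillary electrophoresis fluorescence. Positive direction vs DMSO baseline.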

Test [6] has as its target Hepatocyte nuclear factor 4-alpha (Homo sapiens) (UniProt P41235). Kind of test: ATG_HNF4a_TRANS: Attagene TRANS-FACTORIAL HepG2 Assay for human Hepatocyte Nuclear Factor 4 alpha (HNF4a) (AID 2282982; active means hit-call score of the fitted dose curve at least 0.9, where 1 is the maximum). The conditions noted are these: HepG2 HNF4a transactivation reporter, mRNA readout. The essentials: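 Gain-of-signal mRNA induction, relative to DMSO vehicle, was read after 24 h compound treatment of HepG2 cells bearing transfected GAL4-UAS reporters. Detection used RT-PCR, 6-FAM primer extension and capillary electrophoresis.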

The target of test [7] is Nuclear receptor subfamily 4 group A member 2 (Homo sapiens) (UniProt P43354). Put plainly: ATG_NURR1_TRANS: Attagene TRANS-FACTORIAL HepG2 Assay for human Nuclear Receptor Related Protein 1 (NURR1) (AID 2282985; active means hit-call score of the fitted dose curve at least 0.9, where 1 is the maximum). The conditions noted are these: HepG2 Attagene TRANS reporter, mRNA readout. The essentials: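 HepG2 / transient MRTU transfection / 24 h compound exposure / RT-PCR + CE fluorescence of reporter mRNA / gain-of-signal vs DMSO.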

Test [8] has as its target Transcriptional activator Myb (Homo sapiens) (UniProt P10242). Put plainly: ATG_Myb_CIS: Attagene CIS-FACTORIAL HepG2 Assay for human Myeloblastosis (Myb) Proto-Oncogene Transcription Factor (AID 2282986). The note with it: HepG2 Attagene CIS-FACTORIAL Myb reporter transcription; actives raise or lower the signal. Summed up:
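HepG2, transient MRTU transfection (cis-element promoters, endogenous TF activity), 24 h compound exposure. Readout: reporter mRNA via RT-PCR, 6-FAM labeling, HpaI digest, capillary electrophoresis. Gain/loss fit vs DMSO.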

The target in test [9] is Nuclear respiratory factor 1 (Homo sapiens) (UniProt Q16656). Kind of test: ATG_NRF1_CIS: Attagene CIS-FACTORIAL HepG2 Assay for human Nuclear Respiratory Factor 1 (NRF1) Orphan Gene (AID 2282987). The note with it: HepG2 NRF1 cis-element reporter, Attagene multiplex; actives raise or lower the signal. Summed up:
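Endogenous NRF1-driven reporter transcription measured in transiently transfected human HepG2 liver cells. Readout: reporter mRNA by RT-PCR and capillary electrophoresis with fluorescence detection, 24 h post-dosing. Gain or loss of signal fitted relative to DMSO baseline.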

Test [10] can be described thus: ATG_NFI_CIS: Attagene CIS-FACTORIAL HepG2 Assay for human Nuclear Factor I (NFI) (AID 2282989). The note with it: HepG2 cis-regulatory reporter, NFI response element transcription; actives raise or lower the signal. The essentials: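 Multiplexed cis-reporter system in human HepG2 cells reports native TF activity as reporter mRNA induction 24 h post-dose. Fragments labelled with 6-FAM, HpaI-digested and resolved by capillary electrophoresis; activity fitted both directions versus DMSO.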

The target in test [11] is Oxysterols receptor LXR-alpha (Homo sapiens) (UniProt Q13133). Put plainly: ATG_LXRa_TRANS: Attagene TRANS-FACTORIAL HepG2 Assay for human Liver X Receptor alpha (LXRa) (AID 2282980; active means hit-call score of the fitted dose curve at least 0.9, where 1 is the maximum). The note with it: HepG2 Attagene TRANS reporter, LXRa transactivation. The essentials: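 In this multiplexed TRANS system, compounds act on HepG2 cells carrying GAL4-UAS reporter units and a receptor-GAL4 fusion for 24 h. Induced reporter RNA is amplified, fluorescently labelled and sized by capillary electrophoresis, with DMSO as baseline.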

A short description of test [12]: ATG_M_06_TRANS: Attagene TRANS-FACTORIAL HepG2 Assay for M06 Transcription Factor (Internal Marker) (AID 2282983; active means hit-call score of the fitted dose curve at least 0.9, where 1 is the maximum). The note with it: HepG2 Attagene TRANS M06 internal marker reporter. Summed up:
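Internal-marker background readout from a multiplexed TRANS reporter system in HepG2; 24 h dosing; mRNA induction quantified by RT-PCR plus capillary electrophoresis fluorescence; DMSO as negative control and baseline.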

A short description of test [13]: ATG_M_32_TRANS: Attagene TRANS-FACTORIAL HepG2 Assay for M32 Transcription Factor (Internal Marker) (AID 2282984; active means hit-call score of the fitted dose curve at least 0.9, where 1 is the maximum;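 further: transcript level of a background control reporter unit measured by RT-PCR and capillary electrophoresis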). The conditions noted are these: HepG2 Attagene TRANS M32 internal marker reporter. The essentials: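 Capillary electrophoresis of 6-FAM-labelled reporter fragments gives the signal; data fitted for gain over DMSO negative control. Source: HepG2 cells bearing transient multiple reporter transcription units, 24 h exposure.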

The nature of test [14]: ATG_VDRE_CIS: Attagene CIS-FACTORIAL HepG2 Assay for human Vitamin D Receptor Element (VDRE) (AID 2282968). The note with it: HepG2 VDRE cis-reporter transcription, actives raise or lower the signal. The essentials: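 Cell-based multiplexed reporter format in human liver HepG2 cells, 24 h post-dose. Fluorescence from capillary electrophoresis of reporter cDNA gives the signal, with DMSO as negative control and baseline.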

The target of test [15] is Nuclear receptor subfamily 1 group I member 3 (Homo sapiens) (UniProt Q14994). Put plainly: ATG_CAR_TRANS: Attagene TRANS-FACTORIAL HepG2 Assay for human Constitutive Androstane Receptor (CAR) (AID 2282969; active means hit-call score of the fitted dose curve at least 0.9, where 1 is the maximum;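 further: activators raise reporter mRNA above DMSO so AC50 marks induction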). The note with it: HepG2 Attagene TRANS-FACTORIAL CAR reporter. The essentials: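 HepG2 cells transiently transfected with GAL4-UAS reporter units; TRANS format reads activity of exogenous chimeric NR-Gal4 protein. After 24 h dosing, reporter mRNA quantified by RT-PCR, 6-FAM labelling and capillary electrophoresis; gain of signal fitted against DMSO.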

For test [16], the target named is Steroid hormone receptor ERR1 (Homo sapiens) (UniProt P11474). Kind of test: ATG_ERRa_TRANS: Attagene TRANS-FACTORIAL HepG2 Assay for human Estrogen-Related Receptor alpha (ERRa) (AID 2282971; active means hit-call score of the fitted dose curve at least 0.9, where 1 is the maximum). The conditions noted are these: HepG2 Attagene TRANS reporter, ERRa transactivation. The essentials: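 Signal gain relative to DMSO for an ERRa-Gal4 chimeric receptor, read as reporter mRNA by RT-PCR/capillary electrophoresis. Human HepG2 liver cells, transient multiplex reporter transfection, 24 h chemical exposure.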

Test [17] is described as follows: ATG_GAL4_TRANS: Attagene TRANS-FACTORIAL HepG2 Assay for GAL4 (Internal Marker) (AID 2282976; active means hit-call score of the fitted dose curve at least 0.9, where 1 is the maximum). The conditions noted are these: HepG2 Attagene TRANS GAL4 internal marker reporter. Summed up:
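Liver HepG2 line bearing multiplexed GAL4-UAS reporter constructs; 24 h chemical treatment. Transcripts were quantified as fluorescent fragments on capillary electrophoresis after RT-PCR and HpaI cut, with activity fitted upward from DMSO.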

Test [18] concerns the target Estrogen-related receptor gamma (Homo sapiens) (UniProt P62508). Put plainly: ATG_ERRg_TRANS: Attagene TRANS-FACTORIAL HepG2 Assay for human Estrogen-Related Receptor gamma (ERRg) (AID 2282977; active means hit-call score of the fitted dose curve at least 0.9, where 1 is the maximum;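 further: hits increase reporter signal over DMSO so potencies reflect activators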). The conditions noted are these: HepG2 Attagene TRANS reporter, ERRg transactivation. Summed up:
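HepG2 cells transiently transfected with multiplexed GAL4-UAS reporter units and chimeric NR-Gal4 constructs were exposed to test chemicals for 24 h. Reporter mRNA was measured by RT-PCR, 6-FAM primer extension, HpaI digestion and capillary electrophoresis; gain-of-signal versus DMSO.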

In test [19] the target is Oxysterols receptor LXR-beta (Homo sapiens) (UniProt P55055). Put plainly: ATG_LXRb_TRANS: Attagene TRANS-FACTORIAL HepG2 Assay for human Liver X Receptor beta (LXRb) (AID 2282981; active means hit-call score of the fitted dose curve at least 0.9, where 1 is the maximum). The conditions noted are these: HepG2 Attagene TRANS GAL4-LXRb reporter, mRNA. Summed up:
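Gain-of-signal mRNA reporter endpoint, DMSO as negative control. Transiently transfected HepG2 cells carrying the NR-Gal4 chimera and GAL4-UAS reporter units were treated 24 h; transcripts quantified by RT-PCR and capillary electrophoresis fluorescence.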

Test [20] has as its target Bile acid receptor (Homo sapiens) (UniProt Q96RI1). Kind of test: ATG_FXR_TRANS: Attagene TRANS-FACTORIAL HepG2 Assay for Farnesoid X Receptor (FXR) (AID 2282979; active means hit-call score of the fitted dose curve at least 0.9, where 1 is the maximum;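 further: hits raise reporter mRNA above DMSO so AC50 marks FXR activation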). The note with it: HepG2 Attagene TRANS FXR-GAL4 reporter transcription. Summed up: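 After 24 h chemical treatment of transfected HepG2 cells, GAL4-UAS reporter transcripts driven by an exogenous FXR-GAL4 fusion were measured by RT-PCR and capillary electrophoresis. Increases over DMSO were fitted.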

Sequence of X-box-binding protein 1 (Homo sapiens) (P17861 whole entry, looked up): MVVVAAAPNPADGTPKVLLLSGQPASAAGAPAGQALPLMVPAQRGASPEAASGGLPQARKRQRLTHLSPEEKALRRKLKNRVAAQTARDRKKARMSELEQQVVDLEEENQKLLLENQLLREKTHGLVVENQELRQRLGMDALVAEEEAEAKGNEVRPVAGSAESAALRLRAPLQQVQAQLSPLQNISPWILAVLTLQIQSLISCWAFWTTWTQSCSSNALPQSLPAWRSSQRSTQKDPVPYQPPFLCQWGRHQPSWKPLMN
Sequence of Oxysterols receptor LXR-beta (Homo sapiens) (P55055 whole entry, looked up, the tested form may be a part): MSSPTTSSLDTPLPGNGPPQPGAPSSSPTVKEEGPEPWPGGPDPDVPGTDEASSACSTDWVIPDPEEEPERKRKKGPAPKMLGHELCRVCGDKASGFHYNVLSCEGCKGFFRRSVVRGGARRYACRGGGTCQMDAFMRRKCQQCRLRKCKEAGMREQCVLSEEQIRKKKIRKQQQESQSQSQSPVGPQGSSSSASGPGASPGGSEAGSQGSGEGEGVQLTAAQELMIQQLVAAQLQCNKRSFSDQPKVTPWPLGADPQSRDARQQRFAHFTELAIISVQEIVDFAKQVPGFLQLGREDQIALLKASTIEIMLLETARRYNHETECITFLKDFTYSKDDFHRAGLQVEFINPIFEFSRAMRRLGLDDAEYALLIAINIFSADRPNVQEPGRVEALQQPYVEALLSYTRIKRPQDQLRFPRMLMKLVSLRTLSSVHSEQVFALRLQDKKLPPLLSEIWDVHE
Sequence of Hepatocyte nuclear factor 4-alpha (Homo sapiens) (P41235 whole entry, looked up, the tested form may be a part): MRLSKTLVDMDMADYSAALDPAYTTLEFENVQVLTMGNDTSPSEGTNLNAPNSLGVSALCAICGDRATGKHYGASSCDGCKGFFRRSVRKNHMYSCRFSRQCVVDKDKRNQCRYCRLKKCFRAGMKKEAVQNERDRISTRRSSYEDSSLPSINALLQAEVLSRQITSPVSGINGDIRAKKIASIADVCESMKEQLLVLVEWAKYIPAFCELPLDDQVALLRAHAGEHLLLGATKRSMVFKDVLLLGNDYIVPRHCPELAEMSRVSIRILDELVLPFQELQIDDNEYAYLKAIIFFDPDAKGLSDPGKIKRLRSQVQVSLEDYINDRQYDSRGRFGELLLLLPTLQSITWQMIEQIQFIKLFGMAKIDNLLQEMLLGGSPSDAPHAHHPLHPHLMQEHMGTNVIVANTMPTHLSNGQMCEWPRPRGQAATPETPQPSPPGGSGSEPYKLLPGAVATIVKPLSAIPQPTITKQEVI
Sequence of Nuclear respiratory factor 1 (Homo sapiens) (Q16656 whole entry, looked up): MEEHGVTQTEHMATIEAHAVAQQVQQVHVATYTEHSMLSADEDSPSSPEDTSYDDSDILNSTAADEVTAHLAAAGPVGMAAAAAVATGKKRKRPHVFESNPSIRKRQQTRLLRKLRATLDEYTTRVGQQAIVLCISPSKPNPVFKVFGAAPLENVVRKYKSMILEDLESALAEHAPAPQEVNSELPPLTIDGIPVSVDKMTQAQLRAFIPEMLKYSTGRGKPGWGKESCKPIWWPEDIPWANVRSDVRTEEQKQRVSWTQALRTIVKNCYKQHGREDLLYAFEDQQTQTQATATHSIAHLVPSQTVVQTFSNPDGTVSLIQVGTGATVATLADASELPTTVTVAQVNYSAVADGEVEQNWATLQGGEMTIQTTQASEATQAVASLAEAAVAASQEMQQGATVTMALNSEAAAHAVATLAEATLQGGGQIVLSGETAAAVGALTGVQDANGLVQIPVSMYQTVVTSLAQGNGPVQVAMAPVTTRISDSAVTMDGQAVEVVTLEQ
Sequence of Glucocorticoid receptor (Homo sapiens) (P04150 whole entry, looked up, the tested form may be a part): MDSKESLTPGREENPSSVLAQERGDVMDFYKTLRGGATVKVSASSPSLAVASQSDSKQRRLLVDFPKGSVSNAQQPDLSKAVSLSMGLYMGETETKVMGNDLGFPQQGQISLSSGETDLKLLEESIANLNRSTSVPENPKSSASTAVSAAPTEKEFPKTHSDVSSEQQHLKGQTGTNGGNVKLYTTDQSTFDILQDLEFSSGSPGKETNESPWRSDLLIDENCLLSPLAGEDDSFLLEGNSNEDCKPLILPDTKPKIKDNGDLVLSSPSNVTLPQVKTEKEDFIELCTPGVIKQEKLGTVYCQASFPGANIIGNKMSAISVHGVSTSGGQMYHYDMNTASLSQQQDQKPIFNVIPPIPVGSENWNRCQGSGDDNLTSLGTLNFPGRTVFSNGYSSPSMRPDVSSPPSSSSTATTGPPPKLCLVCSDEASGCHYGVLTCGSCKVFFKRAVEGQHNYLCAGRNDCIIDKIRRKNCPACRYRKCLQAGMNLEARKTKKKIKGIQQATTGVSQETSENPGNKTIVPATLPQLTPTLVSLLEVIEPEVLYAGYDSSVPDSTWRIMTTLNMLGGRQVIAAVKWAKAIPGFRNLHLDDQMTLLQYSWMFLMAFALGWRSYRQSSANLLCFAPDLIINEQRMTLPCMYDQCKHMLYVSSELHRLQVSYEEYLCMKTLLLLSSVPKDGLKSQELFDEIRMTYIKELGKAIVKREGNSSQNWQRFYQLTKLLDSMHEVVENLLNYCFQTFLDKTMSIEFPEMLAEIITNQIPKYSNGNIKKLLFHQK
Sequence of Nuclear receptor subfamily 4 group A member 2 (Homo sapiens) (P43354 whole entry, looked up): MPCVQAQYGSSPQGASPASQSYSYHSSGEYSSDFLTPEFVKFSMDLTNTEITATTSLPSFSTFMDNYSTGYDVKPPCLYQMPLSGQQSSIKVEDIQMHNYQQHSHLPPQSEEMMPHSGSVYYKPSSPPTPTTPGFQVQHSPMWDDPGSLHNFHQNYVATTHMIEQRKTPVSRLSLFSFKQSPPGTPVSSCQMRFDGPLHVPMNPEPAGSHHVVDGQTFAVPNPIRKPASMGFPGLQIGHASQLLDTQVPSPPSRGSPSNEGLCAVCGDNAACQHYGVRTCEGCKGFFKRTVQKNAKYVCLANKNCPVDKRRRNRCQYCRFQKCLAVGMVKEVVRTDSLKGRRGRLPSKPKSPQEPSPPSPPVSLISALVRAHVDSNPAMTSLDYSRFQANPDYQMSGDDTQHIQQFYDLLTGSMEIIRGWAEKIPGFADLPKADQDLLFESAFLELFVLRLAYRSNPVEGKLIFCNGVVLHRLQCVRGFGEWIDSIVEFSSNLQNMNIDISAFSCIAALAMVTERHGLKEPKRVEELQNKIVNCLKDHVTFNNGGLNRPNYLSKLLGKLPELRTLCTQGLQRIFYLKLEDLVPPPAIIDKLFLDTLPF
Sequence of Transcriptional activator Myb (Homo sapiens) (P10242 whole entry, looked up): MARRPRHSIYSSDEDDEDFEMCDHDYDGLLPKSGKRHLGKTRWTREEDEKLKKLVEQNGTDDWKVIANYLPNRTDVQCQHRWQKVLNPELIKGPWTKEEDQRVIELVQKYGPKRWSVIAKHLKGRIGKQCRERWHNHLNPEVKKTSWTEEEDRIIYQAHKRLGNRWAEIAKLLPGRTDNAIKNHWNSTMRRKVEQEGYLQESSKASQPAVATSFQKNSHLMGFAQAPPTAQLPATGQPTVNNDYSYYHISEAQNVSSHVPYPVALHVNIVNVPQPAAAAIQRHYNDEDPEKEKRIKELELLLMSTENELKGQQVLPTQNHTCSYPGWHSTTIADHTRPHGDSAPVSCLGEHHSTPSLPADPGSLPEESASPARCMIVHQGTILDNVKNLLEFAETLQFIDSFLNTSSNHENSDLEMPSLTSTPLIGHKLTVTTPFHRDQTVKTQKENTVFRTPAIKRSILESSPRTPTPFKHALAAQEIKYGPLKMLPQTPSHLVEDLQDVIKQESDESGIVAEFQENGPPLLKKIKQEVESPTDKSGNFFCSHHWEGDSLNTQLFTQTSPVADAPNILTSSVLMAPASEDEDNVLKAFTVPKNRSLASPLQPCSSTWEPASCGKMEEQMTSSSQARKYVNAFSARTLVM
Sequence of Oxysterols receptor LXR-alpha (Homo sapiens) (Q13133 whole entry, looked up, the tested form may be a part): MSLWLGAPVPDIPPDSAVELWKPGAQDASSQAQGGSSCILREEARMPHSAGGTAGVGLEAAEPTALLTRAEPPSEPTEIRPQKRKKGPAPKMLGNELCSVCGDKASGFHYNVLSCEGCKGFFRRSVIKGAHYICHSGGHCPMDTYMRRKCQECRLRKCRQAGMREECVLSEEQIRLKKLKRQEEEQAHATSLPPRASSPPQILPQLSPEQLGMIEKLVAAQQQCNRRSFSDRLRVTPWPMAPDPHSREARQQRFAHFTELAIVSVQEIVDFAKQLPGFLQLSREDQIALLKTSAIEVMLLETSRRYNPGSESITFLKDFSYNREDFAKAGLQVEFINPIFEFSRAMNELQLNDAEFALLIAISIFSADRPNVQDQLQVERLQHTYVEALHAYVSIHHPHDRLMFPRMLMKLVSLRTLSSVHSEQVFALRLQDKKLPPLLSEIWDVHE
Sequence of Nuclear receptor subfamily 1 group I member 3 (Homo sapiens) (Q14994 whole entry, looked up, the tested form may be a part): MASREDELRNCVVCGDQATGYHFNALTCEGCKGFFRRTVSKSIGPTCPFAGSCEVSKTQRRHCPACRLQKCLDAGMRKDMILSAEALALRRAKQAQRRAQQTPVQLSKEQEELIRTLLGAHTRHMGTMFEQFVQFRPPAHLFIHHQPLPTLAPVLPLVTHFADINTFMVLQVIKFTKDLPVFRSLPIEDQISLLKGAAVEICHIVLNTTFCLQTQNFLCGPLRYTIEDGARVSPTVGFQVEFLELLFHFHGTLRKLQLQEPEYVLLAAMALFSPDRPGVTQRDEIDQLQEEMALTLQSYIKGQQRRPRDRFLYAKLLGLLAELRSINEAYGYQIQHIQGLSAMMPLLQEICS
Sequence of Bile acid receptor (Homo sapiens) (Q96RI1 whole entry, looked up, the tested form may be a part): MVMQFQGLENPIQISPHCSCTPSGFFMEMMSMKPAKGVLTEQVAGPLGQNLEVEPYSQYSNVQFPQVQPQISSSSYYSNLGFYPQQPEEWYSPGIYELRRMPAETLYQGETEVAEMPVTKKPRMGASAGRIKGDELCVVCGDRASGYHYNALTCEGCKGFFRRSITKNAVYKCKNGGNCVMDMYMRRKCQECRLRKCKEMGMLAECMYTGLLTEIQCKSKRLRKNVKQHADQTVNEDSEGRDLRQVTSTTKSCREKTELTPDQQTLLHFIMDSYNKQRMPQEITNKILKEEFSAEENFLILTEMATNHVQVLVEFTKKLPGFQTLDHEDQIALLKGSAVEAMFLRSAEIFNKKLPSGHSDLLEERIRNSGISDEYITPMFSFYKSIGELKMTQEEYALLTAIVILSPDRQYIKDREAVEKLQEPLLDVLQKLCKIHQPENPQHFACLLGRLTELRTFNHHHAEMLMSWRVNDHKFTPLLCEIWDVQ

With `CCO/C=C1\N=C(c2ccccc2)OC1=O`, the outcome in test [1], in test [2], in test [3], in test [4], in test [5] and in test [6] was inactive. In addition, the outcome in test [7], in [8], in test [9] and in [10] was inactive.
A word on the AC50: it is the concentration at which the activity in the assay is half-maximal. Regarding `CC(C)CCCCCCCCCCCCCCC(=O)O`, the call in [1], in test [3], in test [5], in test [11], in test [12] and in test [13] was inactive. The call in [7], in [8], in [9] and in test [10] was inactive. Moreover, the AC50 in test [2] was 177 µM (active).
As to `CCCC(=O)c1ccccc1`, the call in test [1], in test [14], in test [15], in test [16], in [3] and in test [4] was inactive. The call in test [17], in test [18], in [5], in [11], in test [19] and in [12] was inactive. The call in [13], in [8], in test [9] and in test [10] was inactive.
For the molecule `CCCC(C)=O`, the outcome in [1], in [2], in test [11], in [6], in test [12] and in test [7] was inactive. Besides, the molecule was called inactive in [8], in test [9] and in test [10].
As to `CC[N+](C)(CC)CC`, the molecule was called inactive in [1], in test [2], in [3], in [4], in test [5] and in test [20]. Also, the call in [6], in test [12], in [8], in [9] and in test [10] was inactive.
Take `Cc1[nH]c(=O)c(C#N)cc1-c1ccncc1`: the molecule was called inactive in [1], in test [2], in [3], in test [19], in test [12] and in test [8]. The molecule was called inactive in test [9] and in [10].
For the molecule `CCOC(=O)C(C#N)=C(c1ccccc1)c1ccccc1`, the result in test [1], in test [2], in test [3], in test [20], in test [12] and in test [13] was inactive. In addition, in test [8], the outcome was inactive. In addition, the AC50 in test [7] is 100 µM (active); in [9], 55.2 µM (active).
For the molecule `C=C(C#N)C(=O)OCC`, the call in [1], in [2], in test [3], in test [4], in [11] and in test [19] was inactive. Moreover, the outcome in [12], in test [13] and in test [9] was inactive.
Take `C=CCCCCCCCCCC`: the molecule was called inactive in [1], in test [2], in [15], in [3], in test [4] and in test [11]. Further, the result in test [19], in test [6], in [13], in test [7], in test [8] and in test [9] was inactive. In addition, in test [10], the outcome was inactive.
